Where “and” joins values, the source holds several entries; their conditions need not be identical. Equal values may be shown once. Calls of active or inactive are those of the source.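 Rule for the calls, unless noted: active = inhibition at or above 50% relative to wild type and mutant plate controls; inactive = inhibition below 50%.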

Assay [1] can be described thus: inhibitors of E-selectin induction by TNFa, primary screen, imaging, HUVEC, immunofluorescence, MLSMR starter and 10KST1 sets (AID 487;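 active = visually confirmed hit in the image check and inhibition above 20%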;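 for inhibition: signal is fraction of cell area covered by stained E-selectin grains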;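 for nuclei count: 100% = median nuclei count of all wells on the same plate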). Conditions: HUVEC TNFalpha-induced E-selectin immunofluorescence imaging, at 2 µM; inhibition: stronger effect = higher value; nuclei count: measured here: cell number, toxicity.
Assay [2] can be described thus: DUSP6 inhibitors restoring Erk phosphorylation by chemical complementation, primary imaging in DUSP6-transfected HeLa (AID 609;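 active = compounds giving at least 50% inhibition in the cell-based MKP-3 phosphatase rescue imaging test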;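 for inhibition: phospho-Erk level distribution per well compared with pooled transfected vehicle control wells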). Conditions: HeLa MKP-3 transfected, phospho-Erk imaging KS statistic, at 10 µM, cells stimulated with TPA for 15 min.
Assay [3] addresses Dual specificity protein phosphatase 6 (Homo sapiens) (UniProt Q16828). The assay is described as above. The settings on record: HeLa MKP-3 transfected, phospho-Erk imaging KS statistic; at 10 µM; stronger effect = higher value; cells stimulated with TPA for 15 min.
The target of assay [4] is Voltage-gated potassium channel subunit beta-2 (Rattus norvegicus) (UniProt P62483). The assay can be described thus: KvBeta enzyme negative modulators, primary screen, biochemical, NADPH fluorescence (AID 622;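 active = fluorescence slope higher than the sample average by over 3 SD, cut at about -0.22 in these data, passing the limit was not always enough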;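 note: slope of raw intensity against log time taken from 70 to 1610 s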). The settings on record: recombinant KvBeta, 4-cyanobenzaldehyde reduction, at 10 µM, stronger effect = higher value.
Sequence of Voltage-gated potassium channel subunit beta-2 (Rattus norvegicus) (P62483 whole entry, looked up): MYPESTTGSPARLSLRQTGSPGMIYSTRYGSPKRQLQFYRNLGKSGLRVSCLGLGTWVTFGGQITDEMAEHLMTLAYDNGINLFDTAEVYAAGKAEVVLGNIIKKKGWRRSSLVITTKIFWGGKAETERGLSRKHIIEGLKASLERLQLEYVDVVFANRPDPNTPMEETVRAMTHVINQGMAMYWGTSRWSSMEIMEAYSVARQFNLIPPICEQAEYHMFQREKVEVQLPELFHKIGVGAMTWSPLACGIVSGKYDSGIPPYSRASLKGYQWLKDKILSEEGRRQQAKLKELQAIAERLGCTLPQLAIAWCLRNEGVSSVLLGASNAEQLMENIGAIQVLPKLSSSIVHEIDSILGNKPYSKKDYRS
For assay [5] the target is unchanged. The assay can be described thus: KvBeta positive modulators, primary screen, biochemical, NADPH fluorescence (AID 623;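 active = NADPH fluorescence slope more negative than the mean of all samples by about 3 SD, 99.7% confidence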;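 note: fluorescence intensity change per second fitted from 20 to 320 s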). The settings on record: Recombinant KvBeta, NADPH fluorescence decrease slope, 10 min; at 10 µM; stronger effect = lower value.
For assay [6], the target named is Muscarinic acetylcholine receptor M4 (Homo sapiens) (UniProt P08173). The assay can be described thus: compounds altering M4/GIRK thallium flux, either direction, primary screen, M4 allosteric agonist project, cell-based, HEK293 M4/GIRK, BTC-AM (AID 625;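 active = fluorescence slope after compound addition differing from the mean of all tested samples at 99.7% confidence, mostly higher but some lower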;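 note: thallium influx through GIRK channels coupled to M4 in HEK293 cells with BTC-AM dye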). The settings on record: at 10 µM, actives lie on both sides.
Sequence of Muscarinic acetylcholine receptor M4 (Homo sapiens) (P08173 whole entry, looked up): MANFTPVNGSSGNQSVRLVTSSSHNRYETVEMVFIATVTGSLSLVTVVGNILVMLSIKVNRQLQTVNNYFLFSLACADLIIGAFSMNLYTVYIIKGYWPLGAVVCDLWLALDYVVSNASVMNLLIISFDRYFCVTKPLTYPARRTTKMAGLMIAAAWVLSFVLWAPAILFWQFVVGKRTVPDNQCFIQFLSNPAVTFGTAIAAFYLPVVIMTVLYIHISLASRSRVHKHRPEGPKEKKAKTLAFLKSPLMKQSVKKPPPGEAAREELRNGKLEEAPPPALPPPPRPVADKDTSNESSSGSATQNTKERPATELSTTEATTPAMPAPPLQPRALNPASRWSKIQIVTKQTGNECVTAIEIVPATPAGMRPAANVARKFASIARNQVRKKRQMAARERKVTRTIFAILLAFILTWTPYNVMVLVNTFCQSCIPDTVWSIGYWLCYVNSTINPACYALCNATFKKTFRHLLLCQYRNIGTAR
Assay [7] can be described thus: inhibitors of larval lipid processing in zebrafish, primary screen, whole organism, PED6 fluorescence, gall bladder and intestine (AID 686;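 active = a full or partial loss of lipid-probe fluorescence in the fish gall bladder, intestine or both, judged by eye; inactive = no fluorescence loss, or compound toxic to the fish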;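 note: larvae 5 to 7 days old with five fish per well; signal comes from phospholipase A2 cleavage of quenched PED6 carried via bile; overnight exposure to compound and PED6 before scoring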). The settings on record: Zebrafish larvae PED6 lipid processing, fluorescence scoring; screened at 20 µM (by protocol).
Assay [8] in a line: inhibitors of Chlamydomonas gravitaxis, primary screen, whole organism, Chlamydomonas reinhardtii, WT vs cilia-less mutant, absorbance, 96-well (AID 463189).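 Note: 0% = wild type cc124 cells in DMSO and 100% = ciliumless bld1 mutant cells.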 The settings on record: OD600 absorbance, 2 days, at 10 µM, stronger effect = higher value.
Assay [9] has as its target Alpha-2C adrenergic receptor (Homo sapiens) (UniProt P18825). In words: modulators of alpha2C/GIRK thallium flux, primary screen, cell-based, HEK293 alpha2C/GIRK1/2 (AID 624;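 active = fluorescence slope after compound addition differing from the mean of all screened samples at 99.7% confidence, in either direction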;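 note: slope of fluorescence ratio to pre-addition baseline per second over 15 to 24 s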). The settings on record: thallium flux BTC fluorescence, at 10 µM, actives lie on both sides.
A short description of assay [10]: inhibitors of Sendai virus-induced IRF3 signaling, primary screen, TLR/RLR signaling modifier project, cell-based, Sendai virus stimulus, luciferase, 10K MLSCN set (AID 602276;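 active = inhibition at or above 50% at 10 µM; inactive = inhibition below 50%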;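 note: firefly luciferase from ISG56 promoter only with Renilla not read in this screen; 0% = Sendai virus plus DMSO and 100% = medium plus DMSO without virus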). Conditions: HEK293 RL24 IRF3 luciferase reporter, at 10 µM, stronger effect = higher value.
A short description of assay [11]: inhibitors of poly I:C-induced TLR3 signaling, primary screen, cell-based, poly I:C stimulus, luciferase, 10K MLSCN set (AID 602277;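 active = inhibition of the reporter signal at or above 50%; inactive = inhibition below 50%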). Conditions: HEK293-TLR3 RL24 IRF3 luciferase reporter, at 10 µM, stronger effect = higher value.
Assay [12] in a line: inhibitors of mutant huntingtin aggregation, primary screen, imaging, exon1htt(103Q)mCFP cells, high-content imaging (AID 483;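 active = visual image review flags a hit and inhibition of aggregation exceeds 20%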;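 note: compound exposure lasted 3 days before fixation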;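 for nuclei count: percent of the per-plate median nuclei count of sample wells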). Conditions: exon1htt(103Q)mCFP cell line, aggregate imaging, at 2 µM; inhibition of aggregation: stronger effect = higher value; nuclei count: measured here: cell count, toxicity.
[13] abbreviates: measured here: cell density z-score.
Setting [14] is: measured here: nuclear c-Myc green intensity z-score.
Setting [15] is: measured here: nuclear pErk red intensity z-score, stronger effect = higher value.

Sequence of Alpha-2C adrenergic receptor (Homo sapiens) (P18825 whole entry, looked up): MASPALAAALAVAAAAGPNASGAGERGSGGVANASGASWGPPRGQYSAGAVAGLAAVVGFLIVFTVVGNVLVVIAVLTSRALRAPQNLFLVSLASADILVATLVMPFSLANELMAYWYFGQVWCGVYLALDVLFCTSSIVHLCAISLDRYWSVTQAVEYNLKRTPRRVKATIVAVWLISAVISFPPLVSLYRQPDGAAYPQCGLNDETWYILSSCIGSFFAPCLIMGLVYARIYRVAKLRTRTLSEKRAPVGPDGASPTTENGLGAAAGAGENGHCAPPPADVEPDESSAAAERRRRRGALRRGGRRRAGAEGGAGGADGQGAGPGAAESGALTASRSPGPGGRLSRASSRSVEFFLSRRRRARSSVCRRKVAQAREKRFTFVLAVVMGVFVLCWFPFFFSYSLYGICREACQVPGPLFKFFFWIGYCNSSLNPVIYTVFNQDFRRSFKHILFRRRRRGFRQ
Sequence of Dual specificity protein phosphatase 6 (Homo sapiens) (Q16828 whole entry, looked up): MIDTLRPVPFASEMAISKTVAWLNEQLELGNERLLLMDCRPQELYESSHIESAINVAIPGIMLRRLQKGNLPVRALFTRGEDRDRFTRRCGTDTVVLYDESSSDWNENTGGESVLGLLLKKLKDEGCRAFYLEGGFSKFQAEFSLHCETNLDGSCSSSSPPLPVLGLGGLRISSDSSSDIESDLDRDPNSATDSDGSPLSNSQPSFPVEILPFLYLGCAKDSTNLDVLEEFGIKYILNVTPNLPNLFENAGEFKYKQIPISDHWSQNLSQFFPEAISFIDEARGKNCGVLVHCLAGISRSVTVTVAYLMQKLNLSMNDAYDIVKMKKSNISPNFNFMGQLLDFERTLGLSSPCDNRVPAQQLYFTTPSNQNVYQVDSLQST

In the case of `CC1(C)CC(=O)C(C=N)=C(O)C1`, the inhibition (commonly the drop in the measured response relative to a control, in per cent) in assay [1] is -29.4% (inactive); in assay [3], -3.98% (inactive); in assay [8], 3.24% (inactive). For the same compound, the nuclei count in assay [1] stood at 169%. Further, the z-score was -0.419 in assay [2] (setting [13]), -0.908 in [2] (setting [14]) and 0.177 in [2] (setting [15]). The fluorescence slope in assay [4] was -0.384 (inactive); in assay [6], 0.00587 (inactive). In addition, the NADPH fluorescence slope in [5] was -3.8e-05 (inactive). Further, in assay [7], the call was inactive.
On to `COc1ccc(OC)c(N=C(C)C2=C(O)COC2=O)c1`, for which the inhibition in assay [1] was -20.1% (inactive); in assay [3], -0.159% (inactive); in [8], -11.6% (inactive). For the same compound, in assay [1], the nuclei count was 104%. The figures for the z-score in assay [2] (setting [13]), in assay [2] (setting [14]) and in assay [2] (setting [15]) were -1.31, 0.523 and 0.389, respectively. Also, the fluorescence slope in [4] is -0.404 (inactive); in [6], 0.00554 (inactive). The NADPH fluorescence slope in [5] is 6.7e-06 (inactive). Also, in assay [7], the outcome is “inactive; toxic”.
Regarding `COc1ccc([C@@H]2Sc3ccccc3N(CCN(C)C)C(=O)[C@@H]2OC(C)=O)cc1`, the inhibition in assay [1] is -27.1% (inactive); in assay [3], -4.44% (inactive); in [8] it was 4.06% (inactive) and -15.6% (inactive); in assay [10], 16.3% (inactive); in [11], 35.5% (inactive). The compound further yielded a nuclei count in assay [1] of 104%. Further, the z-score in assay [2] (setting [13]) was 0.794; in assay [2] (setting [14]), -1.47; in assay [2] (setting [15]), 0.473. The fluorescence slope in assay [4] is -0.507 (inactive). The NADPH fluorescence slope in [5] is -7.4e-05 (inactive). Also, the slope in assay [9] was 0.00609 (inactive). For the same compound, in assay [7], the result was inactive.
Take `O=C(CCCN1CCC(O)(c2ccc(Cl)cc2)CC1)c1ccc(F)cc1`: the inhibition in assay [1] was -112% (inactive); in assay [3], 10.2% (inactive); in [8] it was -2.31% (inactive) and 3.84% (inactive); in assay [10], -13% (inactive); in assay [11] it was -5.69% (inactive). Further, in [1], the nuclei count worked out at 130%. Besides, the results for the z-score in assay [2] (setting [13]), in assay [2] (setting [14]) and in assay [2] (setting [15]) were 1.12, -0.669 and -0.889, respectively. For the same compound, the figures for the fluorescence slope in assay [4] and in [6] were -0.485 (inactive) and 0.00387 (inactive), respectively. For the same compound, in assay [5], the NADPH fluorescence slope was -4.2e-05 (inactive).
In the case of `COc1ccc(C(=O)NCC(=O)n2nc(C)cc2C)cc1OC`, the results for the inhibition in assay [1], in assay [3] and in [8] were -38.7% (inactive), 3.66% (inactive) and -5.61% (inactive), respectively. The compound further showed a nuclei count in assay [1] of 95.9%. The z-score in assay [2] (setting [13]) was -0.145; in assay [2] (setting [14]), 0.45; in assay [2] (setting [15]), -1.73. The results for the fluorescence slope in assay [4] and in [6] were -0.415 (inactive) and 0.00491 (inactive), respectively. The NADPH fluorescence slope in [5] is -1.8e-05 (inactive). Besides, the compound was called inactive in [7].
`COc1cc(C)nc(Oc2ccc(=O)[nH]n2)n1`: the results for the inhibition in assay [1], in assay [3] and in [8] were -34.6% (inactive), 5.57% (inactive) and 34.1% (inactive), respectively. Also, the nuclei count in assay [1] turned out to be 147%. Also, the z-score in assay [2] (setting [13]) is -0.3; in assay [2] (setting [14]), 1.04; in [2] (setting [15]) it was -1.72. For the same compound, the fluorescence slope in [4] is -0.296 (inactive); in [6] it was 0.00779 (inactive). Also, the NADPH fluorescence slope in [5] is -4e-05 (inactive). Also, the call in assay [7] was inactive.
Consider `Cc1c(C(=O)O)sc(=S)n1-c1ccccc1`, for which the inhibition in [1] was -33.5% (inactive); in assay [3] it was 20.8% (inactive); in assay [8], 12.3% (inactive). The nuclei count in assay [1] worked out at 141%. Moreover, the values for the z-score in [2] (setting [13]), in [2] (setting [14]) and in assay [2] (setting [15]) were 0.701, -0.0654 and 0.165, respectively. Also, the values for the fluorescence slope in assay [4] and in [6] were -0.372 (inactive) and 0.0076 (inactive), respectively. Moreover, the NADPH fluorescence slope in assay [5] was -3.1e-05 (inactive). Besides, the outcome in assay [7] was inactive.
As to `CC1(C)CC(=O)C=C(NCCO)C1`, the inhibition is -18.5% (inactive) in assay [1], 20.8% (inactive) in assay [3] and 40.3% (inactive) in assay [8]. The compound also had a nuclei count in assay [1] of 146%. For the same compound, the z-score in assay [2] (setting [13]) was 1.01; in assay [2] (setting [14]) it was -0.173; in assay [2] (setting [15]), -0.675. The figures for the fluorescence slope in assay [4] and in assay [6] were -0.395 (inactive) and 0.00557 (inactive), respectively. Besides, the NADPH fluorescence slope in assay [5] was -5.8e-05 (inactive). Moreover, the outcome in assay [7] was inactive.
As to `CC1(c2cnc(Nc3ccccc3)s2)CCC(=O)O1` (stereo unspecified), the inhibition is -192% (inactive) in assay [1], 24.7% (inactive) in assay [3] and 9.89% (inactive) in assay [8]. Besides, in [1], the nuclei count was found to be 138%. Also, the z-score in assay [2] (setting [13]) is 0.619; in [2] (setting [14]), -0.905; in [2] (setting [15]), -1.23. Also, the fluorescence slope was -0.359 (inactive) in assay [4] and 0.00609 (inactive) in [6]. Moreover, the NADPH fluorescence slope in assay [5] is 1.9e-06 (inactive). Also, the outcome in assay [7] was “active; weak signal in gallbladder only”.
Regarding `NC(N)=Nc1nc(CSCC/C(N)=N/S(N)(=O)=O)cs1`, in assay [12], the inhibition of aggregation is 0.8% (inactive). Further, the nuclei count in [12] turned out to be 101%; in [1], 116%. The inhibition in [1] is -48.3% (inactive); in [3], 16.8% (inactive); in [8], 2.23% (inactive) and -8.71% (inactive); in [10] it was 13.5% (inactive); in [11], 42.5% (inactive). Also, the z-score in [2] (setting [13]) was -1.28; in [2] (setting [14]), 1.78; in assay [2] (setting [15]), -1.37. The slope in assay [9] is 0.00523 (inactive). For the same compound, the call in assay [7] was inactive.
As to `CCCc1nnc(SCc2ccc(OCC)cc2)n1N`, the inhibition in assay [1] was -86% (inactive); in [3], 7.48% (inactive); in [8] it was 28.9% (inactive). This compound displayed a nuclei count in [1] of 147%. Further, the z-score in assay [2] (setting [13]) was -0.133; in [2] (setting [14]), 1.35; in assay [2] (setting [15]) it was 1.37. The figures for the fluorescence slope in assay [4] and in [6] were -0.421 (inactive) and 0.00481 (inactive), respectively. For the same compound, the NADPH fluorescence slope in [5] was -1.6e-05 (inactive). Besides, the outcome in [7] was inactive.
On to `CCOC(=O)c1cc(CC)sc1NC(=O)C1CC1`, for which the inhibition is 5.7% (inactive) in assay [1], 1.75% (inactive) in assay [3] and -9.3% (inactive) in [8]. The nuclei count in assay [1] is 151%. For the same compound, the z-score is 0.13 in assay [2] (setting [13]), -0.277 in assay [2] (setting [14]) and 0.203 in [2] (setting [15]). Moreover, the figures for the fluorescence slope in assay [4] and in assay [6] were -0.369 (inactive) and 0.0058 (inactive), respectively. The NADPH fluorescence slope in assay [5] is -6.8e-05 (inactive). In addition, the call in assay [7] was inactive.
Consider `COc1ccc(-c2coc3cc(O)cc(O)c3c2=O)cc1`, for which, in assay [12], the inhibition of aggregation is 9.1% (inactive). The compound also had a nuclei count in [12] of 116%. Further, the z-score is -0.996 in [2] (setting [13]), 0.921 in assay [2] (setting [14]) and 0.72 in assay [2] (setting [15]). For the same compound, the inhibition in assay [3] was 10.2% (inactive); in assay [8] it was -12.4% (inactive); in assay [10] it was -90.2% (inactive); in assay [11], -200% (inactive). Besides, in assay [4], the fluorescence slope was -0.544 (inactive). The NADPH fluorescence slope in assay [5] is -4.1e-06 (inactive). Moreover, the slope in assay [9] was 0.00576 (inactive). Besides, the outcome in [7] was inactive.
As for `COc1cc(C(=O)Nc2ccccn2)cc(OC)c1OC`, the inhibition in assay [1] was -234% (inactive); in [3] it was -2.07% (inactive); in assay [8], 6.27% (inactive). Also, the nuclei count in assay [1] turned out to be 165%. Besides, the z-score in assay [2] (setting [13]) is -0.193; in assay [2] (setting [14]) it was -1.03; in assay [2] (setting [15]), 0.79. For the same compound, the fluorescence slope was -0.398 (inactive) in [4] and 0.00377 (inactive) in [6]. Further, the NADPH fluorescence slope in assay [5] was -5.6e-05 (inactive). Besides, in assay [7], the compound was called inactive.
